Source: PubChem BioAssay
Shown are actives, neighbours in structure and some others; about 2.4% of the full set was active somewhere.
MITF act: increases MITF-driven TRPM1 promoter luciferase signal. SK-MEL-5 TRPM1-promoter luciferase, 24 h; % of positive control, neutral wells = 0. AID 588334. 0.75% of 300,000 active. activation, % at 12.5 µM;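 active = mean activation of at least 80% with every replicate also reaching 80%; inconclusive = mean reaches 80% but some replicate falls short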
Wnt bcat act: Wnt/beta-catenin pathway activation | Wnt/beta-catenin reporter cell assay, activator, plate reader | activation, % at 9.35 µM | 1.2% of 300,000 active | AID 743398; in the data active = activation above about 30%, passing the limit was not always enough; inconclusive = no clear call, values can overlap the other calls
DYRK1A inh: blocks rat Dyrk1A kinase activity; ADP-Glo luminescence, NFATc1 peptide; inhibition, % at 12.5 µM; 0.43% of 310,000 active; AID 504441
GSIS activator: primary screen for activators of insulin secretion dependent on glucose, INS-1E cells, GLuc reporter luminescence; 0.61% of 370,000 active; INS-1E GLuc reporter insulin secretion, 2-3 h; activation, % at 16.6 µM;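 active = lowest replicate activation of at least 40%, so every replicate reaches that level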
NSD2 inh: inhibitors of human histone methyltransferase NSD2; NSD2 peptide methylation, AlphaScreen, 120 min; inhibition, % at 12.5 µM; 0.54% of 310,000 active
miR122 inh: miR-122 inhibition in Huh7 cells; Huh7 miR-122 Renilla luciferase sensor, 48 h; neutral wells = 0, positive control = 100; activation (reporter increase), % at 12.5 µM; 0.3% of 340,000 active; AID 602342;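 active = mean replicate activation score at least 90 and every replicate individually at or above 90; inconclusive = only one of the two criteria met; inactive = neither criterion met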;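 also: higher luciferase means less miR-122 activity so hits act as miR-122 inhibitors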
Alpha artifact: counter-screen for NSD2 inhibitors: AlphaScreen artifacts; shares compounds with NSD2 inh; AlphaScreen artifact counterscreen, preloaded methylated H4 peptide; AC35, µM (highest dose often 10 µM); 9.4% of 1,500 active; AID 1053174; call rule not given here
Large screens that a line does not name were inactive (follow-up assays come after a bar, where shown). Rule as the data show it, unless noted: active = inhibition above about 50%; inactive = the rest.

COc1ccc(-n2c(C)ccc2-c2ccccc2)cn1	NSD2 inh 58.5 (no result: MITF act, miR122 inh) | Alpha artifact inactive
COc1ccc(NC(=O)N(C)C[C@H]2Oc3ccc(NC(=O)CCCCCC(=O)Nc4ccccc4N)cc3CC(=O)N([C@H](C)CO)C[C@@H]2C)cc1	none (no result: MITF act, Wnt bcat act, DYRK1A inh, NSD2 inh, miR122 inh)
COc1ccc(NC(=O)C2CCN(S(=O)(=O)c3ccc4c(c3)CC(C)N4C(C)=O)CC2)cc1OC (centres undefined)	none
COc1ccc(NC(=O)CN2CCN(S(=O)(=O)N3CCCCCC3)CC2)cc1	NSD2 inh 74 (no result: miR122 inh) | Alpha artifact inactive
Cc1cccc(O)c1C	none (no result: MITF act, NSD2 inh)
CC1CC(C)CN(C(=O)C2CCN(S(=O)(=O)c3cccs3)CC2)C1 (centres undefined)	NSD2 inh 50 (no result: MITF act) | Alpha artifact inactive
Cc1ccc(OCc2cnc(Cl)s2)c(C)c1	NSD2 inh 52.0 | Alpha artifact inactive
COc1ccc(CN(C)C[C@H]2OCCCC[C@H](C)Oc3ccc(NS(=O)(=O)c4ccc(F)cc4)cc3C(=O)N([C@H](C)CO)C[C@H]2C)cc1	none (no result: MITF act, Wnt bcat act, DYRK1A inh, NSD2 inh)
O=C1c2ccccc2C(=O)N1Cc1ccco1	none (no result: Wnt bcat act, GSIS activator)
CC(C)=CCOc1c2ccoc2cc2oc(=O)ccc12	none (no result: MITF act, GSIS activator, NSD2 inh)
O=C(O)C(c1ccccc1)N1C(=O)/C(=C\c2ccc(O)c(O)c2)SC1=S (centres undefined)	NSD2 inh 105 (no result: miR122 inh) | Alpha artifact 7.6µM
O=C(O)c1cccc(NC2=C(Cl)C(=O)c3ccccc3C2=O)c1	NSD2 inh 99 | Alpha artifact inactive
N#C[C@@H]1[C@H](c2ccccc2C2=CCCC2)[C@@H](CO)N1C(=O)C1CCOCC1	none (no result: MITF act, Wnt bcat act, DYRK1A inh, NSD2 inh, miR122 inh)
O=C(CNC(=O)c1ccco1)NCC(=O)OCc1ccccc1Cl	NSD2 inh 56 (no result: miR122 inh) | Alpha artifact inactive
C[C@H]1CN([C@@H](C)CO)C(=O)c2cc(NC(=O)c3ccncc3)ccc2O[C@@H]1CN(C)S(=O)(=O)c1cn(C)cn1	none (no result: MITF act, Wnt bcat act, DYRK1A inh, NSD2 inh)
Cc1noc(C)c1S(=O)(=O)N(C)C[C@H]1OCCCC[C@H](C)Oc2ccc(N(C)C)cc2C(=O)N([C@@H](C)CO)C[C@@H]1C	none (no result: MITF act, Wnt bcat act, DYRK1A inh, GSIS activator, NSD2 inh)
CC(Cc1c[nH]c2ccccc12)C(=O)NCc1ccco1 (centres undefined)	NSD2 inh 63.2 | Alpha artifact inactive
Cc1cccc(-n2c3nc(=O)[nH]c(=O)c-3cc3cc([N+](=O)[O-])ccc32)c1	NSD2 inh 58 (no result: GSIS activator) | Alpha artifact inactive
O=C(CN1CCOCCOCCN(CC(=O)Nc2ccccc2)CCOCC1)Nc1ccccc1	NSD2 inh 166 (no result: MITF act, GSIS activator) | Alpha artifact inactive
Cc1cc(C)c(S(=O)(=O)NCCc2ccccc2)c(C)c1	none (no result: miR122 inh)
COC(=O)c1ccc(N2CCOCC2)c(NC(=O)c2ccc3c(c2)OCO3)c1	none (no result: miR122 inh)
Cc1noc(C)c1S(=O)(=O)N(C)C[C@@H]1Oc2ccc(NS(=O)(=O)c3cn(C)cn3)cc2CC(=O)N([C@H](C)CO)C[C@H]1C	none (no result: MITF act, Wnt bcat act, DYRK1A inh, NSD2 inh)
O=C([C@H]1[C@H](CO)[C@H]2Cn3c(ccc(-c4ccncc4)c3=O)[C@@H]1N2Cc1cccnc1)N1CCOCC1	none (no result: MITF act, Wnt bcat act, DYRK1A inh, NSD2 inh)
CCOc1cc(N2CCOCC2)c(OCC)cc1NC(=O)c1cnccn1	NSD2 inh 64.3 (no result: MITF act, DYRK1A inh, GSIS activator) | Alpha artifact inactive
C[C@@H]1CCCCO[C@@H](CN(C)Cc2ccncc2)[C@@H](C)CN([C@H](C)CO)C(=O)c2cc(NS(C)(=O)=O)ccc2O1	none (no result: MITF act, Wnt bcat act, DYRK1A inh, NSD2 inh)
COCC(=O)Nc1ccc2c(c1)C(=O)N(C)C[C@@H](OC)[C@@H](C)CN(C(=O)c1ccccn1)[C@H](C)CO2	none (no result: MITF act, Wnt bcat act, DYRK1A inh, NSD2 inh, miR122 inh)
O=C(Nc1ccc(S(=O)(=O)Nc2ncccn2)cc1)C1CC(=O)N(c2ccc(Cl)cc2)C1 (centres undefined)	NSD2 inh 76 (no result: MITF act, miR122 inh) | Alpha artifact inactive
Cc1nn2c3ccccc3n(CCN3CCCCC3)c2nc1=O	NSD2 inh 110 (no result: Wnt bcat act, GSIS activator) | Alpha artifact inactive
O=C(C[C@@H]1CC[C@H](NS(=O)(=O)c2ccccc2)[C@H](CO)O1)N1CCN(c2ccccc2)CC1	none (no result: MITF act, Wnt bcat act, DYRK1A inh, NSD2 inh, miR122 inh)
C=CCn1c(-c2ccc(OC)cc2)nc2nc3ccccc3nc21	NSD2 inh 67 (no result: MITF act, GSIS activator) | Alpha artifact inactive
CC(C)C#Cc1cnc2c(c1)C(=O)N([C@H](C)CO)C[C@H](C)[C@@H](CN(C)C(=O)CN1CCOCC1)O2	none (no result: MITF act, Wnt bcat act, DYRK1A inh, NSD2 inh)
C=CCOc1ccc(NC(=O)C2CC(=O)N(C(C)C)C2)cc1 (centres undefined)	NSD2 inh 56 (no result: MITF act, GSIS activator) | Alpha artifact inactive
CN(C)c1ccc(N=c2sc3ccccc3n2C)cc1	Wnt bcat act 51.4, NSD2 inh 57.1 (no result: GSIS activator) | Alpha artifact 8.9µM
Oc1cccc(C=NCc2ccccc2)c1	NSD2 inh 159.4 (no result: Wnt bcat act, GSIS activator) | Alpha artifact inactive
C[C@@H]1CN([C@@H](C)CO)S(=O)(=O)c2ccc(-c3cccc(F)c3)cc2O[C@H]1CN(C)S(=O)(=O)c1ccc(F)cc1	none (no result: MITF act, Wnt bcat act, DYRK1A inh, NSD2 inh)
O=C1C(Cl)=C(NCCc2ccccc2)C(=O)c2ccccc21	NSD2 inh 81 (no result: miR122 inh) | Alpha artifact inactive
CO[C@H](CN(C)S(=O)(=O)c1ccc(Cl)cc1)[C@H](C)CN(C(=O)Nc1ccccc1F)[C@H](C)CO	none (no result: MITF act, Wnt bcat act, DYRK1A inh, NSD2 inh, miR122 inh)
CN1C(=O)/C(=C/c2ccc(-c3ccccc3[N+](=O)[O-])o2)SC1=Nc1ccc(Cl)c(C(=O)O)c1	NSD2 inh 117 (no result: Wnt bcat act) | Alpha artifact inactive
COc1ccc(C(=O)NNC(=O)CSc2nnc(-c3cccnc3)n2C)cc1	none (no result: miR122 inh)
C=CCNC1=C(Cl)C(=O)c2ccccc2C1=O	NSD2 inh 92 | Alpha artifact inactive
Cc1noc(C)c1NC(=O)N(C)C[C@H]1OCCCC[C@H](C)Oc2ccc(NS(=O)(=O)c3cn(C)cn3)cc2C(=O)N([C@@H](C)CO)C[C@H]1C	none (no result: MITF act, Wnt bcat act, DYRK1A inh, NSD2 inh)
Cc1noc(C)c1NC(=O)Nc1ccc2c(c1)C(=O)N(C)[C@H]1CC[C@H](CC(=O)N(C)C)O[C@@H]1CO2	none (no result: MITF act, Wnt bcat act, DYRK1A inh, NSD2 inh)
Oc1cc2c(cc1O)[C@H]1c3ccc(O)c(O)c3OC[C@@]1(O)C2	NSD2 inh 109 | Alpha artifact 4µM
COc1ccc(NC(=O)N(C)C[C@@H]2Oc3ccc(NS(=O)(=O)c4ccc(Cl)cc4)cc3C(=O)N([C@@H](C)CO)C[C@H]2C)cc1	none (no result: MITF act, Wnt bcat act, DYRK1A inh, NSD2 inh)
COc1cccc(/C=C2\SC(=S)N(C(C)C(=O)NC3C=CS(=O)(=O)C3)C2=O)c1 (centres undefined)	none
CCC1Cc2c(nc(N)c3c(N)nc(N4CCOCC4)c(C#N)c23)O1 (centres undefined)	NSD2 inh 82 | Alpha artifact inactive
COCCNC(=O)CN(C(=O)CCC(=O)Nc1nccs1)c1ccc2c(c1)OCO2	NSD2 inh 67 | Alpha artifact inactive
O=C(Nc1cccc(F)c1)N1CC(=O)N2[C@H](CO)[C@H](c3ccc(Br)cc3)[C@@H]2C1	none (no result: MITF act, Wnt bcat act, DYRK1A inh, NSD2 inh, miR122 inh)
CCN(CC)C1CCN(c2nc3nonc3nc2NCCOC)C1 (centres undefined)	NSD2 inh 75 | Alpha artifact inactive
CC1(C)C=C2C(=NN(c3ccccc3)C(N)=C2C#N)CO1	NSD2 inh 100 (no result: MITF act, miR122 inh) | Alpha artifact inactive
O=c1[nH]c(CN2CCN(c3ccccc3O)CC2)nc2scc(-c3ccccc3Cl)c12	none
